# From paper PMC7862700, “An all-to-all approach to the identification of sequence-specific readers for epigenetic DNA modifications on cytosine”
# Tests used:
# Experiment in all cases: DAPPL (digital affinity profiling via proximity ligation, sequencing); 10 mM Tris-HCl pH 7.5, 50 mM NaCl, 1 mM DTT, 4% glycerol, room temperature, 30 min; GST-TFs on glutathione beads, 16-mer random dsDNA library, 0.1% formaldehyde crosslink after washing; high values mean tight binding
# Details in all cases: protein: recombinant; tags: N-terminal GST; dsDNA, one strand shown
# [1] = molecular target: T1, ERF (Homo sapiens, UniProt P50548 1-548)
# T1 sequence: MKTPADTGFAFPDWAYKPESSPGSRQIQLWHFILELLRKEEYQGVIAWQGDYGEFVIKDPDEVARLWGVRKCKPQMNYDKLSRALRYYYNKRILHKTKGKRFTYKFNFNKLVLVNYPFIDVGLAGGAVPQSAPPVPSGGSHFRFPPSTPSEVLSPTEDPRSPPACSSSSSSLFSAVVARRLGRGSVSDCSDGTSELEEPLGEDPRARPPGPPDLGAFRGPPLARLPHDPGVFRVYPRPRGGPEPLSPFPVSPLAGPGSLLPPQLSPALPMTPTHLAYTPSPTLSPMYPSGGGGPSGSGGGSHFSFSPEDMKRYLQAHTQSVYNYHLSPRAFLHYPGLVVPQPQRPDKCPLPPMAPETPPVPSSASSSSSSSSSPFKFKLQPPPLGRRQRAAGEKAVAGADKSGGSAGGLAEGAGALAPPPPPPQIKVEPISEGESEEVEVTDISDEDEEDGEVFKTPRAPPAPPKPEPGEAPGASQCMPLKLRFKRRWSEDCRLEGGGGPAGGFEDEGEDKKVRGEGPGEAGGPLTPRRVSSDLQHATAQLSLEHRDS
# How it was run: (§1)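 GST fusions of human transcription factors were expressed in yeast and captured with glutathione beads. Once given DNA barcodes and pooled alongside a tag-only sample, they were incubated for 30 min at room temperature with 200 nmole of a random double-stranded 16-mer DNA library in Tris/NaCl/DTT/glycerol buffer, then washed, crosslinked (0.1% formaldehyde), proximity-ligated, PCR-amplified and sequenced on an Illumina NextSeq500. The binding signal of each hexamer is its read frequency for a factor divided by its frequency for the tag-only sample.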
# [2] = molecular target: T2, ETV3L (Homo sapiens, UniProt Q6ZN32 1-361)
# T2 sequence: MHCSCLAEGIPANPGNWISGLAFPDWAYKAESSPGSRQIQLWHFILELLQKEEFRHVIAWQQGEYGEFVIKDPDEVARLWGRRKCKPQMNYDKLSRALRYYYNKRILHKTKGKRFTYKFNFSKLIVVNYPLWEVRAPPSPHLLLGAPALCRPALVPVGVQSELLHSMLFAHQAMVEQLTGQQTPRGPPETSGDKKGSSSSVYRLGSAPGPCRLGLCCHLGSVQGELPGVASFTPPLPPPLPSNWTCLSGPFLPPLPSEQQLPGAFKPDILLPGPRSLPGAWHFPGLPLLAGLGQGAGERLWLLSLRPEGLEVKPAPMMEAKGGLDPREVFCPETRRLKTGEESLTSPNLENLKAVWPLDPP
# How it was run: as §1
# [3] = molecular target: T3, ETS2 (Homo sapiens, UniProt P15036 1-469)
# T3 sequence: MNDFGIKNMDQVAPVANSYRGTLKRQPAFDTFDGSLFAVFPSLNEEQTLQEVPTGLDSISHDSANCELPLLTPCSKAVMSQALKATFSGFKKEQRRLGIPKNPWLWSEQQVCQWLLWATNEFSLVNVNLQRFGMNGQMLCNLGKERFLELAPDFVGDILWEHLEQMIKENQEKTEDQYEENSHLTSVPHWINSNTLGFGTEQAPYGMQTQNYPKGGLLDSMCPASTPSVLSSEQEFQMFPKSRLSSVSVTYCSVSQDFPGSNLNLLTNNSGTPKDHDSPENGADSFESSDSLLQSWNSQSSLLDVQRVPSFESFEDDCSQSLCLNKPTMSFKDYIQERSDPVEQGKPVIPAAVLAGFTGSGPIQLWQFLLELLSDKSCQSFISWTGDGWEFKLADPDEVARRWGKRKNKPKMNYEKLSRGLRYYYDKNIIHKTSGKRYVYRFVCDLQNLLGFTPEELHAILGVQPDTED
# How it was run: as §1
# [4] = molecular target: T4, SPDEF (Homo sapiens, UniProt O95238 1-335)
# T4 sequence: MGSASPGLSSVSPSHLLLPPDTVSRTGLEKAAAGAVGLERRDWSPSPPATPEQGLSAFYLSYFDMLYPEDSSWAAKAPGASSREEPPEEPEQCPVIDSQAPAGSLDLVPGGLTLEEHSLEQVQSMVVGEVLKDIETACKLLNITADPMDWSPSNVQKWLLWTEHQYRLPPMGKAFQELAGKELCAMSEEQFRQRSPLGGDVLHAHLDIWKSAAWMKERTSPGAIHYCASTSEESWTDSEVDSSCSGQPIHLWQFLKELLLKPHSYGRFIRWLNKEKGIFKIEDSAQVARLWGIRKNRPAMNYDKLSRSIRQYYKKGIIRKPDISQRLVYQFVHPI
# How it was run: as §1
# [5] = molecular target: T5, ELF5 (Homo sapiens, UniProt Q9UKW6-2 1-255)
# T5 sequence: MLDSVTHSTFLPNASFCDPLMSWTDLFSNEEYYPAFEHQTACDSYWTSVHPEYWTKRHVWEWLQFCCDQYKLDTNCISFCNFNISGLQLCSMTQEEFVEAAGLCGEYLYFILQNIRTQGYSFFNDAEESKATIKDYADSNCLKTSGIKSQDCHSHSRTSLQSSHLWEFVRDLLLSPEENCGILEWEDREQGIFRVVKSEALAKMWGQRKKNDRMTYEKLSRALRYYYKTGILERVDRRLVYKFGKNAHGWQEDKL
# How it was run: as §1
# [6] = molecular target: T6, ETV3 (Homo sapiens, UniProt P41162-2 1-143)
# T6 sequence: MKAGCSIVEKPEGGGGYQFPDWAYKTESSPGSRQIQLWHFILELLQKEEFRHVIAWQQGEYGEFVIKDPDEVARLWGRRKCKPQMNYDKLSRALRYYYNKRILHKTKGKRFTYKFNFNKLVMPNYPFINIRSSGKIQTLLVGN
# How it was run: as §1
# [7] = molecular target: ETV6 (Homo sapiens, UniProt P41212 1-452)
# How it was run: as §1
# [8] = molecular target: T7, ETV7 (Homo sapiens, UniProt Q9Y603 1-341)
# T7 sequence: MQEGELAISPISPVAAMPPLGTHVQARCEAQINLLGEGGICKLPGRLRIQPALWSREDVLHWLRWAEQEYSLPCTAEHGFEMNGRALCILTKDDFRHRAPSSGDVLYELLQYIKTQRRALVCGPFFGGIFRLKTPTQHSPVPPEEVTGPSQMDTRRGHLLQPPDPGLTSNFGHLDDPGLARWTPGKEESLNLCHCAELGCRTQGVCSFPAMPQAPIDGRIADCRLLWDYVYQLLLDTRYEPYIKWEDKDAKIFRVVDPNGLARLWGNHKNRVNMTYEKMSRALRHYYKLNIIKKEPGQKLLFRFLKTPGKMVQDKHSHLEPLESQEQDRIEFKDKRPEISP
# How it was run: as §1
# ETV6, sequence (P41212 whole entry): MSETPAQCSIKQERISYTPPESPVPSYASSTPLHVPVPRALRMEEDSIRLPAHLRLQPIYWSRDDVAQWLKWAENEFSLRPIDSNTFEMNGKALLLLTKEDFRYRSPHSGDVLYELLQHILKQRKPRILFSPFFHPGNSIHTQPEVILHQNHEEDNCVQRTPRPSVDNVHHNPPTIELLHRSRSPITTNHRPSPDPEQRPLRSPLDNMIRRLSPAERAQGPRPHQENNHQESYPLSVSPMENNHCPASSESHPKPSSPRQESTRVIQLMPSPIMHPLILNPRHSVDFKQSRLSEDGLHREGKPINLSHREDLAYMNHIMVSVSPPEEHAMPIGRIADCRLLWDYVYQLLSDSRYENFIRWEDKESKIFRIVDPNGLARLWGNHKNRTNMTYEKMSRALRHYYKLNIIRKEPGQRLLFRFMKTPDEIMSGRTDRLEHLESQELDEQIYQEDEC
Sequence,binding signal [1],binding signal [2],binding signal [3],binding signal [4],binding signal [5],binding signal [6],binding signal [7],binding signal [8]
CATGCC,"1.12 fold enrichment (6-mer frequency, TF over GST control)","1 fold enrichment (6-mer frequency, TF over GST control)","1.05 fold enrichment (6-mer frequency, TF over GST control)","1.09 fold enrichment (6-mer frequency, TF over GST control)","1.05 fold enrichment (6-mer frequency, TF over GST control)","1.22 fold enrichment (6-mer frequency, TF over GST control)","1.15 fold enrichment (6-mer frequency, TF over GST control)",–
TCTACA,"1.31 fold enrichment (6-mer frequency, TF over GST control)","1.21 fold enrichment (6-mer frequency, TF over GST control)","1.29 fold enrichment (6-mer frequency, TF over GST control)","1.27 fold enrichment (6-mer frequency, TF over GST control)","1.19 fold enrichment (6-mer frequency, TF over GST control)","1.18 fold enrichment (6-mer frequency, TF over GST control)","1.19 fold enrichment (6-mer frequency, TF over GST control)",–
GCTCAG,"1.18 fold enrichment (6-mer frequency, TF over GST control)","1.16 fold enrichment (6-mer frequency, TF over GST control)","1.06 fold enrichment (6-mer frequency, TF over GST control)","1.09 fold enrichment (6-mer frequency, TF over GST control)","1.01 fold enrichment (6-mer frequency, TF over GST control)","1.1 fold enrichment (6-mer frequency, TF over GST control)","1.13 fold enrichment (6-mer frequency, TF over GST control)",–
TCGCCG,"1.38 fold enrichment (6-mer frequency, TF over GST control)","1.25 fold enrichment (6-mer frequency, TF over GST control)","1.26 fold enrichment (6-mer frequency, TF over GST control)","1.01 fold enrichment (6-mer frequency, TF over GST control)","1.15 fold enrichment (6-mer frequency, TF over GST control)","1.2 fold enrichment (6-mer frequency, TF over GST control)","1.13 fold enrichment (6-mer frequency, TF over GST control)",–
ATCACA,"1.04 fold enrichment (6-mer frequency, TF over GST control)","1.05 fold enrichment (6-mer frequency, TF over GST control)","1.09 fold enrichment (6-mer frequency, TF over GST control)","1.05 fold enrichment (6-mer frequency, TF over GST control)",–,"1.09 fold enrichment (6-mer frequency, TF over GST control)","1.13 fold enrichment (6-mer frequency, TF over GST control)",–
GATCCC,"1.3 fold enrichment (6-mer frequency, TF over GST control)","1.2 fold enrichment (6-mer frequency, TF over GST control)","1.11 fold enrichment (6-mer frequency, TF over GST control)","1.27 fold enrichment (6-mer frequency, TF over GST control)","1.1 fold enrichment (6-mer frequency, TF over GST control)","1.11 fold enrichment (6-mer frequency, TF over GST control)","1.12 fold enrichment (6-mer frequency, TF over GST control)",–
TAGGTT,"1.06 fold enrichment (6-mer frequency, TF over GST control)","1.08 fold enrichment (6-mer frequency, TF over GST control)","1.06 fold enrichment (6-mer frequency, TF over GST control)","1.17 fold enrichment (6-mer frequency, TF over GST control)","1.06 fold enrichment (6-mer frequency, TF over GST control)","1.14 fold enrichment (6-mer frequency, TF over GST control)","1.16 fold enrichment (6-mer frequency, TF over GST control)",–
CGCCTA,"1.15 fold enrichment (6-mer frequency, TF over GST control)","1.25 fold enrichment (6-mer frequency, TF over GST control)","1.19 fold enrichment (6-mer frequency, TF over GST control)","1.15 fold enrichment (6-mer frequency, TF over GST control)","1.18 fold enrichment (6-mer frequency, TF over GST control)","1.2 fold enrichment (6-mer frequency, TF over GST control)","1.14 fold enrichment (6-mer frequency, TF over GST control)",–
CAAAGC,"1.13 fold enrichment (6-mer frequency, TF over GST control)","1.07 fold enrichment (6-mer frequency, TF over GST control)","1 fold enrichment (6-mer frequency, TF over GST control)","1.06 fold enrichment (6-mer frequency, TF over GST control)","1.01 fold enrichment (6-mer frequency, TF over GST control)","1.08 fold enrichment (6-mer frequency, TF over GST control)","1.08 fold enrichment (6-mer frequency, TF over GST control)",–
CGGCTT,"1.27 fold enrichment (6-mer frequency, TF over GST control)","1.1 fold enrichment (6-mer frequency, TF over GST control)","1.21 fold enrichment (6-mer frequency, TF over GST control)","1.33 fold enrichment (6-mer frequency, TF over GST control)","1.19 fold enrichment (6-mer frequency, TF over GST control)","1.15 fold enrichment (6-mer frequency, TF over GST control)","1.16 fold enrichment (6-mer frequency, TF over GST control)",–
CTCGGT,"1.14 fold enrichment (6-mer frequency, TF over GST control)","1.12 fold enrichment (6-mer frequency, TF over GST control)","1.11 fold enrichment (6-mer frequency, TF over GST control)","1.02 fold enrichment (6-mer frequency, TF over GST control)",–,–,"1.08 fold enrichment (6-mer frequency, TF over GST control)","1.05 fold enrichment (6-mer frequency, TF over GST control)"
CTGTGC,"1.12 fold enrichment (6-mer frequency, TF over GST control)","1.13 fold enrichment (6-mer frequency, TF over GST control)","1.18 fold enrichment (6-mer frequency, TF over GST control)","1.12 fold enrichment (6-mer frequency, TF over GST control)","1 fold enrichment (6-mer frequency, TF over GST control)","1.19 fold enrichment (6-mer frequency, TF over GST control)","1.22 fold enrichment (6-mer frequency, TF over GST control)",–
GATACG,"1.12 fold enrichment (6-mer frequency, TF over GST control)","1.1 fold enrichment (6-mer frequency, TF over GST control)","1.11 fold enrichment (6-mer frequency, TF over GST control)","1.35 fold enrichment (6-mer frequency, TF over GST control)","1.1 fold enrichment (6-mer frequency, TF over GST control)","1.12 fold enrichment (6-mer frequency, TF over GST control)","1.09 fold enrichment (6-mer frequency, TF over GST control)",–
GATACT,"1.22 fold enrichment (6-mer frequency, TF over GST control)","1.22 fold enrichment (6-mer frequency, TF over GST control)","1.09 fold enrichment (6-mer frequency, TF over GST control)","1.17 fold enrichment (6-mer frequency, TF over GST control)","1.06 fold enrichment (6-mer frequency, TF over GST control)","1.06 fold enrichment (6-mer frequency, TF over GST control)","1.07 fold enrichment (6-mer frequency, TF over GST control)",–
